High-throughput results as filed in PubChem.
Sampled rows, rich in hits. Any-hit rate of the full collection: about 0.45%.
NCOA3 inh: inhibits human SRC3 coactivator; HEK293 GAL4-SRC3 luciferase reporter, luminescence; hit rate 0.17% among 360,000; inhibition, % at 3.6 µM;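 active = inhibition above a per-campaign cutoff, the mean of all compounds plus 3 SD, cut at about 60% in these data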;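 also: higher means less SRC3-driven luciferase light from the GAL4 reporter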
LGR2 antag: blocks bursicon-induced cAMP signaling via Drosophila LGR2; AID 720647; HEK293 LGR2, CRE-luciferase, bursicon-stimulated, 4 h; inhibition, % at 9.99 µM; hit rate 0.35% among 380,000;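 active = drop in luminescence signal, shown as inhibition above about 50% in the replicate tests, limit read from the data, passing the limit was not always enough; inconclusive = probably only some replicates passing the limit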;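 also: agonist challenge used bursicon conditioned medium at about half maximal strength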
NR5A2 inv ag: inverse agonists of human LRH-1 (NR5A2) | O00482 | HEK293T StAR-luciferase reporter, LRH-1 transfected, 24 h | inhibition, % at 3.6 µM | hit rate 0.13% among 360,000;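 active = inhibition above the mean inhibition of all tested compounds plus 3 SD, cut at about 73% in these data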
Target sequence (O00482 whole entry, looked up): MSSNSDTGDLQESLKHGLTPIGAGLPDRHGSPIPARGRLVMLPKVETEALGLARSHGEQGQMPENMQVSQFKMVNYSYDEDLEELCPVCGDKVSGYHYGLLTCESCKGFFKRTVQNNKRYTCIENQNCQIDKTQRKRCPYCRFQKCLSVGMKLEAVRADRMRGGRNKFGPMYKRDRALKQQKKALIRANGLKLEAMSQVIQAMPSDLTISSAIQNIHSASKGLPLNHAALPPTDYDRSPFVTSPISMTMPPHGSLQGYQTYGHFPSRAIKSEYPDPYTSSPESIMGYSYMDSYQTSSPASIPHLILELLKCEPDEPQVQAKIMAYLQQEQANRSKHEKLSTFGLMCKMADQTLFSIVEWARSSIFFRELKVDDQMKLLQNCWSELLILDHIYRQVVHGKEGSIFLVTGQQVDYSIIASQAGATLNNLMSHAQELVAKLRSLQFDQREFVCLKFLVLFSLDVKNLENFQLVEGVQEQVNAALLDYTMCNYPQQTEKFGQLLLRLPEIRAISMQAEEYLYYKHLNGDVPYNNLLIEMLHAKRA
SRC2 inh: human SRC2 (NCOA2) inhibition; Q15596; HEK293 GAL4-SRC2 luciferase reporter, luminescence; inhibition, % at 9 µM; hit rate 0.17% among 370,000; AID 651957;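 active = inhibition above the mean inhibition of all tested compounds plus 3 SD, set per campaign, cut at about 52% in these data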
SRC1 inh: human NCOA1 inhibition. HEK293 GAL4-SRC1 luciferase reporter, luminescence. AID 588354. hit rate 0.12% among 360,000. Q15788. inhibition, % at 3.6 µM;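 active = inhibition above the campaign mean plus 3 SD, with each screening campaign given its own cutoff, cut at about 60% in these data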
Hits are given with their value.

What do the screens show for `Cc1ccc2c(c1C)-c1c(ccc(C)c1C)C(=O)C2=O`?
NCOA3 inh: inactive; LGR2 antag: 55; NR5A2 inv ag: inactive; SRC2 inh: inactive; SRC1 inh: inactive

What do the screens show for `COCC(=O)N[C@@H]1CC[C@@H](CC(=O)NCc2ccccc2OC)O[C@@H]1CO`?
LGR2 antag: 79

What do the screens show for `CC(C)(C)NC(=O)c1cccc(NC(=O)c2ccc3c(c2)C(=O)N(C(C)(C)C)C3=O)c1`?
NCOA3 inh: inactive; LGR2 antag: 83; NR5A2 inv ag: inactive; SRC2 inh: inactive; SRC1 inh: inactive

How did Cc1cccc(-c2nc3cc(NC(=O)C4CCCO4)ccc3o2)c1 (stereo unspecified) do in these assays?
NCOA3 inh: inactive; LGR2 antag: 59; NR5A2 inv ag: inactive; SRC2 inh: inactive; SRC1 inh: inactive

Results for C[C@H](CO)N1C[C@H](C)[C@H](CN(C)Cc2ccccc2)Oc2cc(-c3ccccc3)ccc2S1(=O)=O ?
LGR2 antag: inactive

What do the screens show for `CCC(C)c1ccc(NC(=O)c2ccco2)cc1` (stereo unspecified)?
NCOA3 inh: inactive; LGR2 antag: 52; NR5A2 inv ag: inactive; SRC2 inh: inactive; SRC1 inh: inactive

What do the screens show for `COc1ccc(NC(=O)N2CC3(C2)CN(C(=O)C2CCC2)[C@H](CO)c2c3c3ccc(OC)cc3n2C)cc1`?
LGR2 antag: inactive

What do the screens show for `Cn1c(=O)cc(OCCCC(=O)NCc2ccccn2)c2ccccc21`?
NCOA3 inh: inactive; LGR2 antag: inactive; NR5A2 inv ag: inactive; SRC2 inh: inactive; SRC1 inh: inactive

How did COCC(=O)N1CC2(C1)[C@H](c1ccc(-c3cccc(C)c3)cc1)[C@H](CO)N2C(=O)C1CC1 do in these assays?
LGR2 antag: inactive

Results for CC(C)(C)c1ccc(C2CC2C(=O)N/N=C\c2ccc[nH]2)cc1 (stereo unspecified) ?
NCOA3 inh: 71; LGR2 antag: inactive; NR5A2 inv ag: 89; SRC2 inh: inactive; SRC1 inh: inactive

What do the screens show for `N#Cc1c(NC(=O)CSc2nc(N)cc(=O)[nH]2)sc2c1CCCCCC2`?
NCOA3 inh: inactive; LGR2 antag: inactive; NR5A2 inv ag: inactive; SRC2 inh: inactive; SRC1 inh: inactive

Results for O=C(O)c1ccc(N/N=C/c2ccc(OC(=O)c3cccc(Cl)c3)cc2)cc1 ?
NCOA3 inh: inactive; LGR2 antag: 80; NR5A2 inv ag: inactive; SRC2 inh: inactive; SRC1 inh: inactive

How did CN(C)C(=O)c1ccc(-c2ccc3c(c2)[C@H]2[C@H](CCN2C(=O)C2CCOCC2)[C@@H](CO)N3C)cc1 do in these assays?
LGR2 antag: inactive

Results for O=C(CCl)N(c1ccccc1)C1CCCCC1 ?
NCOA3 inh: inactive; LGR2 antag: 94; NR5A2 inv ag: inactive; SRC2 inh: inactive; SRC1 inh: inactive

Results for Clc1ccccc1/C=C/c1nc(-c2ccccn2)no1 ?
NCOA3 inh: inactive; LGR2 antag: 98; NR5A2 inv ag: inactive; SRC2 inh: inactive; SRC1 inh: inactive

Results for c1ccc2c(NCCCN3CCOCC3)c3ccccc3nc2c1 ?
LGR2 antag: 90; SRC2 inh: inactive

What do the screens show for `O=C(NCCc1ccccc1)c1ccccc1Cl`?
NCOA3 inh: inactive; LGR2 antag: 58; NR5A2 inv ag: inactive; SRC2 inh: inactive; SRC1 inh: inactive

Results for COCCn1c(-c2ccc(Br)cc2)csc1=Nc1cccnc1 ?
NCOA3 inh: inactive; LGR2 antag: inactive; NR5A2 inv ag: inactive; SRC2 inh: inactive; SRC1 inh: inactive

Results for N=c1c2c(n(Cc3ccccc3)c3c1CCC3)CCC2 ?
NCOA3 inh: inactive; LGR2 antag: inactive; NR5A2 inv ag: inactive; SRC2 inh: inactive; SRC1 inh: inactive

Results for COc1ccc(NC(=O)c2cc3ccccc3oc2=O)cc1 ?
NCOA3 inh: inactive; LGR2 antag: 76; NR5A2 inv ag: inactive; SRC2 inh: inactive; SRC1 inh: inactive

How did COc1ccc(-n2ncc(Cl)c(Cl)c2=O)cc1 do in these assays?
NCOA3 inh: inactive; LGR2 antag: 106; NR5A2 inv ag: inactive; SRC2 inh: inactive; SRC1 inh: inactive

Results for O=C(/C=C\Nc1cccc(F)c1)c1cccs1 ?
NCOA3 inh: inactive; NR5A2 inv ag: inactive; SRC2 inh: inactive; SRC1 inh: inactive

Results for Cc1ccc(C(=O)Nc2ccc(CC(=O)O)cc2)o1 ?
NCOA3 inh: inactive; NR5A2 inv ag: inactive; SRC2 inh: inactive; SRC1 inh: inactive
